# Source: PubChem BioAssay (National Center for Advancing Translational Sciences (NCATS))
# HT1080NT lethal: qHTS for induction of synthetic lethality in tumor cells producing 2HG: qHTS for the HT-1080-NT fibrosarcoma cell line; 360,000 tested, 1.6% active; HT-1080-NT fibrosarcoma viability, CellTiter-Glo ATP luminescence, 48 h; Potency, µM (doses to about 46.1 µM), for the others: at the top dose activity, negative = less viability, most hits filed as cytotoxic;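 further: NT is the 2HG producing partner of a matched IDH1 knockdown line; potency means the concentration at half of the fitted maximal effect; 0% = DMSO-treated cells and -100% = media-only wells without cells; nearly all actives have a fitted effect of over 55% in size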
#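 A 48-hour cytotoxicity screen used HT-1080-NT cells plated 2 hours before compound delivery. ATP-based CellTiter-Glo luminescence measured viability, normalized to DMSO and no-cell controls.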
# TDP1 cell noCPT: qHTS for Inhibitors of human tyrosyl-DNA phosphodiesterase 1 (TDP1): qHTS in cells in absence of CPT; Potency, µM (top dose mostly 46.2 µM), for inactives: top-dose activity change, negative = growth inhibition, actives largely listed as inhibitors; 420,000 tested, 15% active; DT40 Tdp1-/- hTDP1 cells, no CPT, ATP luminescence, 48 h; further: potency means the concentration at half of the fitted maximal effect; nearly all actives have a fitted effect of over 55% in size
#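 A cellular qHTS used chicken DT40 cells lacking endogenous Tdp1 but carrying stably transfected human TDP1. Compounds were applied without camptothecin, and cell growth kinetics were judged by ATP-dependent luminescence after ≥48 hr.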
# IL-1B inflam inh: qHTS for Inhibitors of Inflammasome Signaling: IL-1-beta AlphaLISA Primary Screen; THP-1 LPS/ATP IL-1B secretion, AlphaLISA, 16 h; active compounds read low; activity change, % at 57.5 µM; 360,000 tested, 4.7% active; AID 743279, 2014; in the data active means activity change below about -50%; inconclusive means mostly about -30% to -49%
#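 THP-1 cells pretreated 1 hr with compounds (up to 57.5 uM final), then stimulated with LPS (250 ng/mL final) plus ATP (1.25 mM final); secreted IL-1B measured by AlphaLISA after 16 hr, decreased signal indicating inhibition.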
# DT40 TDP1 CPT: qHTS for Inhibitors of human tyrosyl-DNA phosphodiesterase 1 (TDP1): qHTS in cells in presence of CPT | chicken DT40 Tdp1-/-;hTDP1 cells + 20 nM CPT, ATP luminescence, 48 h | Potency, µM (titrated, usually from 46.2 µM), for inactives: top-dose activity change, negative = growth inhibition, usual class: inhibitors | 420,000 tested, 12% active; further: potency means the concentration at half of the fitted maximal effect; nearly all actives have a fitted effect of over 55% in size
#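 Cell growth measured by CellTiter-Glo luminescence after a minimum 48 h, 37 C compound exposure with 20 nM CPT in Tdp1-knockout DT40 cells stably expressing hTDP1, seeded 400/well; qHTS titration format.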
# HT1080 IDH1KD tx: qHTS for induction of synthetic lethality in tumor cells producing 2HG: qHTS for the HT-1080-IDH1KD cell line; HT-1080 IDH1 knockdown viability, ATP luminescence, 48 h; Potency, µM (series often up to 46.1 µM), without a hit: top-dose activity, negative = toxicity, usual class: cytotoxic; 360,000 tested, 2% active;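 further: potency means the concentration at half of the fitted maximal effect; 0% = DMSO wells and -100% = cell-free medium wells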
#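 IDH1KD HT-1080 cells, 750/well, RPMI + 5% FBS; compound pinned after 2 h settling; 48 h, 37 °C; CellTiter-Glo luminescence; % activity normalised to DMSO and no-cell wells; curves fitted, classed by r2 and efficacy.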
# The depositor's hits bear a star; ? = inconclusive; nt = no result shown; ! = a repeat was not active; [ ] = remark or other dose. In the library only some 19% were active in any assay of this set; here they are far more common. Unless noted, the call rests on the fitted dose curve; in most records, active means well fitted curve in the direction sought with a large enough effect; inconclusive means small, poorly fitted or top-dose-only effect, or another doubt; inactive means no such curve, though single readings can be large; an effect the other way counts as inactive or inconclusive. Unless noted, on the % scale 0 is the no-effect control and ±100 the full control effect.
SMILES,HT1080NT lethal,TDP1 cell noCPT,IL-1B inflam inh,DT40 TDP1 CPT,HT1080 IDH1KD tx
CCN1CCN(c2ncc3c(n2)CCN(Cc2cc(F)cc(F)c2)C3)CC1,nt,15µM*,nt,15µM*,nt
COC(=O)c1ccc(NC(=O)C(=O)NCC(c2cccnc2)N2CCN(c3ccccc3)CC2)cc1 (stereo not given),nt,-19%,nt,-20%,nt
CCC(=O)Nc1ccc2nc(C3CC3)n(Cc3ccc(C(C)(C)C)cc3)c(=O)c2c1,-5%,15µM*,0,18µM*,-2%
COc1ccc(-c2coc3c(C(=O)NCc4cccc(Cl)c4)cccc23)c(C)c1,?,15µM*,-11,15µM*,-6%
Cc1ccc(NC(=O)c2nc[nH]c2C(=O)NCCCCCCNC(=O)c2[nH]cnc2C(=O)Nc2ccc(C)cc2)cc1,3%,?,?,?,9%
Cn1c(=O)c2[nH]c(Cc3cccc4ccccc34)nc2n(C)c1=O,3%,16µM*,19,?,2%
COc1cc(CN2CCC3(CC2)c2ccccc2[C@@H](NC(=O)c2ccccc2OC)[C@@H]3O)ccc1F,nt,18µM*,nt,-12%[9.04 µM],nt
CCc1cc(=O)[nH]c(SCc2nc(-c3ccc(C(F)(F)F)cc3)no2)n1,nt,16µM*,nt,23µM*,nt
CCOc1ccc(NC(=O)c2cc(OC)nc3ccccc23)cc1,0.46µM*,0.58µM*,50,0.52µM*,0.46µM*
CC(=O)C1=C(C)NC(SCc2ccc(C#N)cc2)=C(C#N)C1c1ccco1 (stereo not given),-6%,?,8,?,-1%
COCC(=O)NCc1ccc2c(c1)cc(C)n2C,2%,-2%,4,9%,-2%
CCCN1CCCc2cc(CN(CCCN3CCOCC3)C(=O)Nc3ccc(OCC)cc3)ccc21,0%,?,?,26µM*,-10%
Cc1ccc(S(=O)(=O)N(CCCN2CCCC2=O)Cc2cc3c(C)ccc(C)c3[nH]c2=O)cc1,14%,23µM*,-2,18µM*,9%
O=C(c1cc(COc2cccc(C(F)(F)F)c2)on1)N1CCc2ccccc2C1,-4%,-19%,0,?,-5%
COc1cc(OC)c(NC(=O)CSc2nc3ccncc3[nH]2)cc1Cl,nt,5.2µM*,nt,6.5µM*,nt
COc1cccc(C(=O)Nc2ccc3nc(N4CCC(C)CC4)cc(C)c3c2)c1,nt,21µM*,nt,12µM*,nt
COC(=O)c1ccc(OCC2c3cc(OC)c(OC)cc3CCN2C(=O)Cc2ccc(OC)cc2)cc1 (stereo not given),nt,21µM*,nt,?,nt
CCN(C(=O)c1c(-c2ccccc2Cl)noc1C)C1CCCCC1,-9%,?,-18,?,-13%
CCCC(=O)NC(c1ccccc1OC)c1ccc2cccnc2c1O (stereo not given),?,4.1µM*,140,4.1µM*,?
CCCC1CC(C)(c2csc(Nc3ccc(OCC)cc3)n2)OC1=O (stereo not given),-25%,15µM*,-2,13µM*,-23%
OCCCn1c(C(CO)Nc2nc(-c3ccc(Cl)cc3)cs2)nc2ccccc21 (stereo not given),-13%,16µM*,?,?,-16%
S=C(NCCCN1CCOCC1)N(Cc1ccccc1)Cc1ccccc1,-9%,-6%,-30,2%,-9%
Cc1cc(F)ccc1-c1cc(C(=O)Nc2ccccc2)[nH]n1,-10%,?,-14,?,-17%
CC(C)Sc1ncc(Cl)c(C(=O)N(Cc2ccc(F)cc2)C2CCS(=O)(=O)C2)n1 (stereo not given),nt,23µM*,nt,?,nt
Cc1noc(C)c1NC(=O)N(C)C[C@H]1Oc2c(NC(=O)Nc3ccc4c(c3)OCO4)cccc2C(=O)N([C@H](C)CO)C[C@@H]1C,-1%,-30%,23,7%,-4%
SMILES,HT1080NT lethal,TDP1 cell noCPT,IL-1B inflam inh,DT40 TDP1 CPT,HT1080 IDH1KD tx
COCOCCn1cc(CN2CCS(=O)(=O)N(Cc3ccc(-c4ccc(F)nc4)cc3)C(CC(C)C)C2=O)nn1 (stereo not given),-1%,?,-14,?,-1%
COc1ccc(N(Cc2cccs2)C(=O)c2ccc(Br)o2)cc1,nt,18µM*,nt,15µM*,nt
COc1ccc(OCC(=O)Nc2nnc3n2CCS3)cc1,nt,-10%,nt,-9%,nt
N#Cc1ccc(NC(=O)Cn2cnc(S(=O)(=O)N3CCCC3)c2)cc1,-7%,21%,6,-6%,-6%
CCn1nc(C)cc1C(=O)N1CCCC(C(=O)c2ccccc2SC)C1 (stereo not given),-20%,18µM*,1,16µM*,-1%
Cc1cccc(N2CCN(C(=O)CCCOc3ccccc3)CC2)c1C,-19%,?,9,?,-3%
CCOC(=O)C1CCN(CC(=O)Nc2cc(S(=O)(=O)N3CCCCC3)ccc2Cl)CC1,-13%,21µM*,-7,21µM*,-12%
CCc1nc(SCC(=O)Nc2ccccc2Cl)n[nH]1,5%,-18%,13,23%,1%
C#CCn1c(C2CC(=O)N(c3ccc(OC)cc3)C2)nc2ccccc21 (stereo not given),nt,-16%,nt,-4%,nt
CN(C)S(=O)(=O)n1cc(/C=C(\NC(=O)c2ccccc2)C(=O)NCCCn2ccnc2)c2ccccc21,-6%,-27%,-11,-21%,-3%
C[C@H](CO)N1C[C@H](C)[C@@H](CN(C)S(=O)(=O)c2ccccc2)Oc2c(NC(=O)C3CC3)cccc2C1=O,2%,0%,10,-1%,3%
O=C(C[n+]1ccc(C(=O)c2ccccc2)cc1)Nc1ccccc1OC(F)F,-7%,16µM*,-14,?,-15%
COc1ccc(-n2nc(C(=O)NCC(=O)NC3CCCCC3)c3ccccc3c2=O)cc1,12%,?,-22,1%,0%
O=C(c1ccco1)N1CCN(CCOCCOc2cccc3ccccc23)CC1,-7%,?,7,?,-25%
O=C(c1ccc(NC(=O)C(c2ccccc2)c2ccccc2)cc1)c1ccc(C(=O)O)c(C(=O)O)c1,18%,-11%,8,9%,11%
COC(=O)c1cc(-c2ccc(C)o2)nc2ccccc12,0%,15µM*,-28,7.3µM*,-8%
Cc1ccc(-n2[nH]c(C)c(/C=N/c3ccccn3)c2=O)cc1,7.1µM*,?,36,?,?
Cc1nnc(NC(=O)c2nc(S(=O)(=O)Cc3ccccc3)ncc2Cl)s1,15µM*,12µM*,-103*,9.2µM*,21µM*
Cc1ccc(C(=O)NCC(=O)OCC(=O)Nc2ccccc2C#N)s1,-13%,-3%,14,-11%,2%
